This assay concerns the target T1, CRBN, Q96SW2.
T1 chain: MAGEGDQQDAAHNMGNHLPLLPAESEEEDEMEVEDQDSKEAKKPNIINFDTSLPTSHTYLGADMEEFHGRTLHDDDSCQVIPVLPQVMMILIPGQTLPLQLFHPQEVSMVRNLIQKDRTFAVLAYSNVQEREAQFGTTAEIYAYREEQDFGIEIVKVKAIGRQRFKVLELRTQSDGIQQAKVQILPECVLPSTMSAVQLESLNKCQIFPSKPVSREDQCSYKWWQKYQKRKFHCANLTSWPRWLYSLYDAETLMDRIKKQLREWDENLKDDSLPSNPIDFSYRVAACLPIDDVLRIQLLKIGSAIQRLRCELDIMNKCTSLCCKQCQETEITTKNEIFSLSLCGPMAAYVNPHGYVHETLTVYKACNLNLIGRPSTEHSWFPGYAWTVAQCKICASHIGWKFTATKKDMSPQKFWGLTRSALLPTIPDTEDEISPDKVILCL
The assay can be described thus: log2 fold change of degron read counts, EGFP-low vs EGFP+ sorted cells (limma voom), compound-induced degradation; higher = more compound-induced degradation of the degron-EGFP fusion; degrons are variants of IKZF1/3 zinc finger 2; compound dose not given here. The conditions noted are these: Jurkat, 18 h.

[1] abbreviates: compound: compound 19 (5-tert-butyl-thalidomide).
[2] abbreviates: compound: compound 22 (5-morpholino-thalidomide).
The mark [3] stands for this setting: compound: compound 33 (diphenyl IMiD analogue).

Over roughly 8,300 sequences, “log2 fold change of degron read counts, EGFP-low vs EGFP+ sorted cells (limma voom), compound-induced degradation” has its median near -1.1; the highest 2% begin near 3.2. Only a selection was taken, and the highest values are over-represented in it overall.
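Also: pooled lentiviral library of zinc finger degron-EGFP fusions in mCherry-positive Jurkat cells, FACS-sorted after compound exposure, with degron abundance counted by next-generation sequencing.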

In the case of FRCNQCGHPFTQKGNLLRHIKL [46F_47R_49N_50Q_52G_53H_54P_55F_67L_, Q9UKT9], the “log2 fold change of degron read counts” value by setting is: under setting [1], -1.26; under setting [2], -1.57; under setting [3], -1.18; (compound: thalidomide) -0.69.

In the case of FWCPICGRRFTQKGNLLRHIKL [46F_47W_49P_50I_52G_53R_54R_55F_67L_, Q9UKT9], the “log2 fold change of degron read counts” value under setting [1] was -0.549, the “log2 fold change of degron read counts” value under setting [2] was determined as 1.78, the “log2 fold change of degron read counts” value under setting [3] was -0.519 and the “log2 fold change of degron read counts” value (compound: thalidomide) was -0.365.

With FDCNQCGRPFTQKGNLLRHIKL [46F_47D_49N_50Q_52G_53R_54P_55F_67L_, Q9UKT9], the “log2 fold change of degron read counts” value was -2.11 under setting [1], -2.72 under setting [2], -2.47 under setting [3] and -2.01 (compound: thalidomide).

As for FTCEVCGAKFTQKGNLLRHIKL [46F_47T_49E_50V_52G_53A_54K_55F_67L_, Q9UKT9], the “log2 fold change of degron read counts” value runs as follows: under setting [1], 0.575; under setting [2], 1.8; under setting [3], -0.259; (compound: thalidomide) 2.77.

As for FVCPICGHVFTQKGNLLRHIKL [46F_47V_49P_50I_52G_53H_54V_55F_67L_, Q9UKT9], the “log2 fold change of degron read counts” value under setting [1] was -1.93, the “log2 fold change of degron read counts” value under setting [2] was -1.85, the “log2 fold change of degron read counts” value under setting [3] was -1.17 and the “log2 fold change of degron read counts” value (compound: thalidomide) was -0.831.

In the case of FFCNQCGHRFTQKGNLLRHIKL [46F_47F_49N_50Q_52G_53H_54R_55F_67L_, Q9UKT9], the “log2 fold change of degron read counts” value is -1.77 under setting [1], -1.83 under setting [2], -1.97 under setting [3] and -1.98 (compound: thalidomide).

For the sequence FTCSVCGHMFTQKGNLLRHIKL [46F_47T_49S_50V_52G_53H_54M_55F_67L_, Q9UKT9], the “log2 fold change of degron read counts” value under setting [1] is -2.72, the “log2 fold change of degron read counts” value under setting [2] is -3.24, the “log2 fold change of degron read counts” value under setting [3] was -2.66 and the “log2 fold change of degron read counts” value (compound: thalidomide) is -2.24.

For the sequence FHCPVCGATFTQKGNLLRHIKL [46F_47H_49P_50V_52G_53A_54T_55F_67L_, Q9UKT9], the “log2 fold change of degron read counts” value is, setting by setting: under setting [1], 1.14; under setting [2], 1.21; under setting [3], 1.72; (compound: thalidomide) -0.00776.

For FACPVCGATFTQKGNLLRHIKL [46F_47A_49P_50V_52G_53A_54T_55F_67L_, Q9UKT9], the “log2 fold change of degron read counts” value came to 3.23 under setting [1], 1.68 under setting [2], 1.17 under setting [3] and 0.555 (compound: thalidomide).

Turning to FYCPVCGATFTQKGNLLRHIKL [46F_47Y_49P_50V_52G_53A_54T_55F_67L_, Q9UKT9], the “log2 fold change of degron read counts” value reads like this: under setting [1], 2.81; under setting [2], 3.38; under setting [3], 2.28; (compound: thalidomide) 1.02.

Take FWCNQCGHQFTQKGNLLRHIKL [46F_47W_49N_50Q_52G_53H_54Q_55F_67L_, Q9UKT9]: the “log2 fold change of degron read counts” value by setting is: under setting [1], -2.03; under setting [2], -2.39; under setting [3], -2.26; (compound: thalidomide) -1.81.

As to FTCNICGAIFTQKGNLLRHIKL [46F_47T_49N_50I_52G_53A_54I_55F_67L_, Q9UKT9], the “log2 fold change of degron read counts” value is, setting by setting: under setting [1], -1; under setting [2], 0.0209; under setting [3], 0.936; (compound: thalidomide) 1.06.

Turning to FLCDICGANFTQKGNLLRHIKL [46F_47L_49D_50I_52G_53A_54N_55F_67L_, Q9UKT9], the “log2 fold change of degron read counts” value is, setting by setting: under setting [1], -1.24; under setting [2], -1.68; under setting [3], 0.196; (compound: thalidomide) -0.528.

As to FWCDICGANFTQKGNLLRHIKL [46F_47W_49D_50I_52G_53A_54N_55F_67L_, Q9UKT9], the “log2 fold change of degron read counts” value turned out to be 2.81 under setting [1], 3.71 under setting [2], 1.34 under setting [3] and 0.139 (compound: thalidomide).

As for FHCDICGANFTQKGNLLRHIKL [46F_47H_49D_50I_52G_53A_54N_55F_67L_, Q9UKT9], the “log2 fold change of degron read counts” value reads like this: under setting [1], -0.867; under setting [2], -0.624; under setting [3], -1.82; (compound: thalidomide) -2.82.

In the case of FYCDICGANFTQKGNLLRHIKL [46F_47Y_49D_50I_52G_53A_54N_55F_67L_, Q9UKT9], the “log2 fold change of degron read counts” value is 2.78 under setting [1], 3.42 under setting [2], 1.2 under setting [3] and -0.676 (compound: thalidomide).

Regarding FCCDICGANFTQKGNLLRHIKL [46F_47C_49D_50I_52G_53A_54N_55F_67L_, Q9UKT9], the “log2 fold change of degron read counts” value by setting is: under setting [1], 0.761; under setting [2], 0.588; under setting [3], 0.858; (compound: thalidomide) -0.326.

With FECDICGANFTQKGNLLRHIKL [46F_47E_49D_50I_52G_53A_54N_55F_67L_, Q9UKT9], the “log2 fold change of degron read counts” value under setting [1] was -1.28, the “log2 fold change of degron read counts” value under setting [2] is -2.43, the “log2 fold change of degron read counts” value under setting [3] was determined as 0.537 and the “log2 fold change of degron read counts” value (compound: thalidomide) was found to be 0.012.

For the origin of these results see the supplement of paper PMC12645437, “Orthogonal IMiD-Degron Pairs Induce Selective Protein Degradation in Cells” (ACS Chemical Biology, 2025).
